PrP 5UTR inh: inhibition of PrP 5' UTR reporter expression; cell-based PrP 5' UTR mRNA reporter, plate reader; inhibition, % (test concentration not listed); 340,000 tested, 0.35% active; AID 488862; in the data active = inhibition above about 52%; note: 0 = median of the neutral control wells
MazF activator: MazEF (E. coli) toxin RNase activation | P0AE70 | FAM/BHQ RNA-DNA oligo cleavage fluorescence, 5 h | activation, % at 20 µM | 350,000 tested, 0.32% active; in the data active = activation above about 50%
Target sequence (P0AE70 whole entry, looked up): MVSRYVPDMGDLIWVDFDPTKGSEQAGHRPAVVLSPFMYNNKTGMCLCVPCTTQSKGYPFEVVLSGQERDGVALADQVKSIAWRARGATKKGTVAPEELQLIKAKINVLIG
DUSP3 inh: inhibitors of human VHR1 phosphatase (DUSP3). P51452. recombinant VHR phosphatase, pNPP absorbance. inhibition, % at 13.3 µM. 290,000 tested, 0.52% active; in the data active = inhibition above about 50%
Target sequence (P51452 whole entry, looked up): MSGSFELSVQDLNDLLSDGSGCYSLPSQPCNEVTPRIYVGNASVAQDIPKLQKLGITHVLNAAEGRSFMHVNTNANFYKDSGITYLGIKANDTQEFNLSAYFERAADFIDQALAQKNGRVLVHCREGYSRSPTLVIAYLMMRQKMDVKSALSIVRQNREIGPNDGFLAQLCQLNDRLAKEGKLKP
PrPC TRFRET: cell surface PrPC inhibition, primary TR-FRET screen; AID 720596; 370,000 tested, 0.43% active; TR-FRET read-out; P04156; inhibition, % at 13.8 µM; in the data active = inhibition above about 24%; note: 0% = median of the test wells and 100% = reference compound wells
BJeLR lethal: BJeLR cell viability loss; 300,000 tested, 0.17% active; AID 1554; inhibition, % (test concentration not listed); BJeLR (HRASV12) viability, CellTiter-Glo ATP luminescence, 48 h; in the data active = inhibition above about 50%
PfHsp40 yeast: compounds rescuing yeast from Plasmodium falciparum HSP40 toxicity. S. cerevisiae expressing PfHsp40, growth rescue, ATP luminescence. growth rescue, % at 12.5 µM. 340,000 tested, 0.68% active; in the data active = growth rescue above about 28%, passing the limit was not always enough;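 note: yeast W303a lacking pdr1 and pdr3 grown in galactose medium; growth measured after three days at 30 °C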
Numbers without * were called inactive; x = no result shown; + = active, no number. Rows were chosen to be rich in hits. Some 2.1% of all compounds tested hit in one or more screens of this group.

SMILES	PrP 5UTR inh	MazF activator	DUSP3 inh	PrPC TRFRET	BJeLR lethal	PfHsp40 yeast
CCOc1ccc(S(=O)(=O)N2CCc3ccccc3C2)cc1	-18	1	23	6	-3	0
O=C(c1ccc(Cn2c(=O)[nH]c3ccccc3c2=O)cc1)N1CCN(c2ccc(Cl)cc2)CC1	0	-11	29	-5	-3	3
CC(C)(C)OC(=O)N1CCCC(C(=O)Nc2cccc(C(=O)N3CCCC3)c2)C1 (stereo not drawn)	-16	3	x	-2	x	-2
COc1cc(C(=O)Nc2ccc(Br)cc2C(=O)c2ccccc2)cc(OC)c1OC	-12	-58	10	1	-8	81*
Cc1ccc(N(C)S(=O)(=O)c2cc(-c3cnc(C4CC4)o3)ccc2C)cc1	-1	-1	9	-7	3	4
Cn1c(=O)c2c(-c3ccccc3)n(-c3ccc(N)cc3)cc2n(C)c1=O	x	x	x	-14	x	x
O=[N+]([O-])c1ccc(S(=O)(=O)Nc2nnc(C3CCCCC3)s2)cc1	-24	1	2	1	-8	-1
CCCCn1c(NC(=O)c2ccccc2)nc2ccccc21	-7	-8	30	-9	-7	97*
CCOc1ccc(-n2ccnc2SCC(=O)Nc2nnc(CC)s2)cc1	-19	1	55*	-2	-6	-2
Cc1cccc(NC(=O)c2sc3ncn(CC(=O)N4CCN(c5ccccn5)CC4)c(=O)c3c2C)c1	-6	9	22	0	-7	-1
COc1cc(N(CCCn2cnc3c(SC)ncnc32)CCCn2cnc3c(SC)ncnc32)cc(OC)c1OC	x	10	x	8	x	x
O=C(CSc1ncccn1)NCc1ccc(F)cc1	9	-4	8	1	-11	1
COC(=O)Cn1cc(C=C2C(=O)N(C)C(=O)N(C)C2=O)c2ccccc21	x	195*	15	2	-1	x
CCOc1ccc(NC(=O)N2CCCC2C(=O)NCc2ccco2)cc1 (stereo not drawn)	-25	9	22	2	6	-1
CCc1nnc(NC(=O)CSc2nc(-c3ccc(F)cc3)cc(-c3ccccc3)c2C#N)s1	-23	63*	32	6	x	-1
O=C(OC1CCOC1=O)c1ccc(CO)cc1 (stereo not drawn)	-18	8	-12	-4	-7	0
CCN(CC)S(=O)(=O)c1ccc(Cl)c(NC(=O)COC(=O)c2ccc([N+](=O)[O-])o2)c1	-13	-6	11	-24	-4	49*
Cc1c(N(C)S(=O)(=O)c2cccc(C(=O)NCc3cccnc3)c2)c(=O)n(-c2ccccc2)n1C	x	-4	x	9	x	x
COC(=O)CSc1nc2ccc(C)cc2cc1C#N	-46	901*	50	4	-3	2
Cc1ccccc1S(=O)(=O)NC(=O)C1(C)CCN1C(=O)CC(c1ccccc1)c1ccccc1 (stereo not drawn)	x	x	x	5	x	x
C#CCN1c2ccccc2Sc2cccnc21	-18	71*	20	-20	2	1
C[C@H]1O[C@@H](O[C@H]2[C@@H](O)C[C@H](O[C@H]3[C@@H](O)C[C@H](O[C@H]4CC[C@@]5(C)[C@H](CC[C@@H]6[C@@H]5CC[C@]5(C)[C@@H](C7=CC(=O)OC7)CC[C@]65O)C4)O[C@@H]3C)O[C@@H]2C)C[C@H](O)[C@@H]1O	x	-2	5	x	x	x
Cc1csc(-c2cnn(-c3ccccc3)c2NC(=O)c2ccc(C(F)(F)F)cc2)n1	-21	-2	29	9	5	46*
Cc1ccc(/C=C2\SC(=S)N(CC3CCCO3)C2=O)o1 (stereo not drawn)	-37	1	10	2	86*	2
Cc1cc(Br)cn2c(Cc3cccc(Cl)c3)c(-c3cccc(Cl)c3)nc12	x	x	x	-7	x	x
SMILES	PrP 5UTR inh	MazF activator	DUSP3 inh	PrPC TRFRET	BJeLR lethal	PfHsp40 yeast
COc1cccc(N2CCN(c3ncnc4c3cnn4-c3ccc(C)cc3C)CC2)c1	-13	-1	38	34*	47	-1
CN(Cc1ccccc1)C(=O)OCc1cn(Cc2ccccc2F)nn1	x	x	x	5	x	x
OCCCn1c(C2CCCN2c2nc(-c3ccc(F)cc3)cs2)nc2cc(C(F)(F)F)ccc21 (stereo not drawn)	-16	-17	x	-1	-10	145*
CCCCNC(=O)C[C@H]1C[C@@]2(C(=O)OC)C(=C[C@H](C(C)C)O[C@@H]2C2CC2)N(Cc2ccccc2)C1=O	x	x	x	-7	x	x
COc1ccc(NC(=O)C2CCCN(S(=O)(=O)c3ccc4c(c3)CCCN4C(C)=O)C2)cc1Cl (stereo not drawn)	-4	0	7	16	2	2
COC(=O)[C@]12C[C@H](CC(=O)N3CCOCC3)C(=O)N(Cc3ccc4c(c3)OCO4)C1=C[C@H](COCc1ccccc1)O[C@@H]2C	x	x	x	-8	x	x
C=C(C)C1Cc2c(C)nn(-c3nc(C)cc(C)n3)c2C1 (stereo not drawn)	-2	1	15	6	-2	113*
Cc1ccccc1C(=O)Nc1ccnn1C1CCN(Cc2cnn(C(C)C)c2)CC1	-15	-4	18	-5	6	3
C[C@H]1C[C@H]2[C@@H]3CCC4=CC(=O)C=C[C@]4(C)[C@@]3(Cl)[C@@H](O)C[C@]2(C)[C@@]1(O)C(=O)CO	-5	8	-3	3	-4	36*
CCC(CO)Oc1cc(NCc2ccccc2Cl)c2ncn(C(C)C)c2c1 (stereo not drawn)	-19	-1	x	-5	x	-1
Cn1cc(Cc2ccccc2)c(=O)c(Cc2ccccc2)c1	-15	6	x	-1	x	0
Fc1ccc(Cn2ccc3ccc(-c4ccc5ccn(Cc6ccc(F)cc6)c5c4)cc32)cc1	x	x	x	6	x	x
Cc1cc(-c2c(C)[nH]n(-c3ccc(Cl)cc3)c2=O)n(-c2ccccc2)n1	-29	2	-1	-4	1	0
O=c1cc(-c2ccc(O)cc2)oc2c(-c3c(O)cc(O)c4c(=O)cc(-c5ccc(O)cc5)oc34)c(O)cc(O)c12	2	4	x	-7	x	1
COc1cc(NC(=O)c2ccc3c(c2)OCCO3)ccc1NC(=O)c1cccs1	-49	8	14	-16	x	71*
Cc1cc(C(=O)NCCCOC(C)C)c2ccccc2n1	-38	0	50*	-4	5	1
CC(NC(=O)CN1CCc2ccccc21)c1ccccc1 (stereo not drawn)	-25	3	54*	-6	3	-1
Oc1ccc(Nc2nc(-c3ccc(O)cc3)cs2)cc1	-73	78*	10	-8	-16	1
CC(C)(C)P(=O)(NCc1ccccc1)c1ccccc1 (stereo not drawn)	1	8	4	11	x	53*
CCOc1cc(S(=O)(=O)N2CCN=C2Cc2ccccc2)ccc1F	-7	5	4	3	6	0

High-throughput results (PubChem)
